This note sets out measurements from ChEMBL document CHEMBL3988442, “University of Dundee, Small-Polar-MMV Screening Library” (2021).

The target of assay [1] is T1, Aspartate--tRNA(Asp/Asn) ligase (Mycobacterium tuberculosis (strain ATCC 25618 / H37Rv)) (UniProt P9WFW3). Further: in the data most compounds retested in dose-response had high values.
T1 sequence (whole entry): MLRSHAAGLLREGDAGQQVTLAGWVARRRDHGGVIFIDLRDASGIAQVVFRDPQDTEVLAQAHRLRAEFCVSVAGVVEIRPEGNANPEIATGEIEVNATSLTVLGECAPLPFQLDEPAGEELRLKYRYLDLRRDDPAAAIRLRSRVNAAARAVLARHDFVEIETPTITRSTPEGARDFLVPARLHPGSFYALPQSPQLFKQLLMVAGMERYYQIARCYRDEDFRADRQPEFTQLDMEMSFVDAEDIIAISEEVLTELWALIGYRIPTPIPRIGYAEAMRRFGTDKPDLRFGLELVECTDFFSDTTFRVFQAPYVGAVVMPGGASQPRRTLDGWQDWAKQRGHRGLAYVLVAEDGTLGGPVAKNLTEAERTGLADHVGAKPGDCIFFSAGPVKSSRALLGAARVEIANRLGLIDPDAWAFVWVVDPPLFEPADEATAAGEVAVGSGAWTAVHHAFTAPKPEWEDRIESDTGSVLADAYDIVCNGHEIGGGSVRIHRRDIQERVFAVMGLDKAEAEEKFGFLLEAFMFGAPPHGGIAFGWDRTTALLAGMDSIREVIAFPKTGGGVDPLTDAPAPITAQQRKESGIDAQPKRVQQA
The assay can be described thus: Assay for Asp RNA synthetase-1 from Mycobacterium tuberculosis. The class given is functional. Also noted: scale not given: direction of the effect not stated beside the values. The following applies: 30 µM.

Assay [2] addresses Shiga toxin 2 (Escherichia coli O157:H7) (UniProt P09385+P09386). The assay is described as follows: E. coli 0.157:H7 Shiga Toxin SOP - stx2 screening assay. The class given is functional. The arrangement: scale not given: direction of the effect not stated beside the values. The following applies: 30 µM.

`CC(C)OCc1ncn2c1CN(Cc1cccs1)CCC2`: the Percent Effect is 8.33% in assay [1] and -0.247% in assay [2].

`Cc1nn(C)c(N2CCOCC2)c1CNC1CCc2ccccc2C1` (configuration not stated): the Percent Effect was -2.23% in assay [1] and -3.73% in assay [2].

As for `Cc1cc(NC(=O)CN2CCn3c(nnc3C3CC3)C2)n(C)n1`, the Percent Effect in assay [1] was -5.68%; in assay [2] it was 19.6%.

With `CSc1ccc(NS(=O)(=O)c2cnn(C)c2)cn1`, the Percent Effect was 1.57% in assay [1] and -7.54% in assay [2].

With `C=Cc1ccc(C(=O)N2CCCC(Nc3ccc(F)cc3)C2)cc1` (configuration not stated), the Percent Effect in assay [1] is -0.502%; in assay [2] it was -4.33%.

Consider `Cc1ccc(N2CCCN(C(=O)C(C(C)C)n3cncn3)CC2)nn1` (configuration not stated), for which the Percent Effect in assay [1] is -4.34%; in assay [2], -13.6%.

In the case of `Cc1cccnc1C(=O)N1CCCCC1c1[nH]ncc1S(C)(=O)=O` (configuration not stated), the Percent Effect is 5.01% in assay [1] and 6.84% in assay [2].

For the compound `Cc1cnn(CC2CCCCN2Cc2noc(C3CC3)n2)c1` (configuration not stated), the Percent Effect in assay [1] was -2.57%; in assay [2], 26.8%.

Consider `O=C(c1coc(COc2cccc(F)c2)n1)N1CC[C@H](O)[C@@H](O)C1`, for which the Percent Effect is 2.06% in assay [1] and 11.7% in assay [2].

For the compound `Cc1cnn(CCNCc2ccc(C#N)cc2F)c1`, the Percent Effect is -3.18% in assay [1] and 6.24% in assay [2].

As for `Cc1noc(C)c1CNC(=O)c1ccc(NC2CC2)nc1`, the Percent Effect is 3.65% in assay [1] and 13.4% in assay [2].

Take `c1ccc(Oc2cc(CNCC3CNc4ccnn4C3)ccn2)cc1` (configuration not stated): the Percent Effect in assay [1] is -8.46%; in assay [2], -36.5%.

On to `COc1ccc(CN2CCC3(CC2)CCN(CC2CC2)C3=O)cc1`, for which the Percent Effect in assay [1] was -4.6%; in assay [2], -2.04%.

Take `CN(Cc1ccccn1)C(=O)[C@]12COC[C@H]1CN(Cc1cnn(C)c1)C2`: the Percent Effect in assay [1] was -0.844%; in assay [2], -6.88%.

Consider `Cc1ccc(C(=O)NCCCNS(C)(=O)=O)cc1-n1cccc1`, for which the Percent Effect in assay [1] is -0.21%; in assay [2], -17.9%.

For `Cc1cc(Nc2nc(C)cs2)nc(C2CCCCN2CCO)n1` (configuration not stated), the Percent Effect is 0.7% in assay [1] and -34.2% in assay [2].

On to `CCc1c(C(=O)N2CCCN(C(C)=O)CC2)cnn1C(C)(C)C`, for which the results for the Percent Effect in assay [1] and in assay [2] were 0.899% and 3.41%, respectively.

With `CC(C)NC(=O)c1sccc1N(C)S(=O)(=O)c1ccc(Cl)cc1`, the Percent Effect in assay [1] was 4.25%; in assay [2], -18.9%.

Turning to `O=C(NCc1cc[nH]n1)N1CCN(c2ccccc2Cl)CC1`, the Percent Effect amounted to 0.562% in assay [1] and 11.5% in assay [2].

Take `CCCNC(=O)NCc1cccnc1OC`: the Percent Effect in assay [1] was -6.48%; in assay [2], -26.6%.

Consider `CCc1cc(O)nc(C2CCCN2C(=O)c2cccnc2)n1` (configuration not stated), for which the Percent Effect in assay [1] came out at 2.54%; in assay [2], 2.33%.

`Cc1n[nH]c(C2CN(C(=O)Cn3ccccc3=O)CCO2)n1` (configuration not stated): the Percent Effect was -3.22% in assay [1] and 10.2% in assay [2].

Take `O=S(=O)(NCC1(O)CCOc2ccccc21)c1ccc(Br)s1` (configuration not stated): the Percent Effect came out at 3.31% in assay [1] and 17.9% in assay [2].

As to `CN1CCCCC1c1ncc2c(n1)CCN(Cc1ccccc1Cl)C2` (configuration not stated), the Percent Effect in assay [1] was 3.02%; in assay [2], -22.5%.

In the case of `Cc1cnn(CCNCc2ccccc2OCc2cccnc2)c1`, the results for the Percent Effect in assay [1] and in assay [2] were 4.5% and -8.49%, respectively.

Consider `CN(C(=O)Cn1nc(-c2ccc(F)cc2)ccc1=O)C1CCS(=O)(=O)C1` (configuration not stated), for which the results for the Percent Effect in assay [1] and in assay [2] were 3.06% and 1.8%, respectively.

Consider `CCc1n[nH]c(C2CN(Cc3nnc(C4CC4)n3C)CCO2)n1` (configuration not stated), for which the Percent Effect in assay [1] is -0.577%; in assay [2] it was 9.55%.

For `CN(Cc1nccs1)c1nc(-c2ccccn2)nc2c1CCNCC2`, the Percent Effect in assay [1] was 2.26%; in assay [2], -12.4%.

Regarding `O=C(c1cnoc1)N1CCC[C@]2(C[C@H](Oc3ncccc3F)CO2)C1`, the Percent Effect is -2.03% in assay [1] and -8.52% in assay [2].

Take `CN(C)C(=O)COC[C@]12COC[C@H]1CN(Cc1ccoc1)C2`: the Percent Effect in assay [1] is -2.38%; in assay [2], -7.04%.

As for `C1CC(c2noc(C3CC3)n2)CN(Cc2noc(C3CC3)n2)C1` (configuration not stated), the Percent Effect in assay [1] is -1.05%; in assay [2], 6.22%.

`Cc1cnccc1CN1CC[C@@](C)(O)[C@H](Oc2ccccc2)C1`: the Percent Effect in assay [1] was -5.05%; in assay [2], -31%.

Turning to `COc1ccc2c(c1)OCC(CNC(=O)c1ccncc1)C2` (configuration not stated), the figures for the Percent Effect in assay [1] and in assay [2] were -2.83% and 17.7%, respectively.

For the compound `COCc1noc(-c2ccc(N3CCCCC3CO)nc2)n1` (configuration not stated), the results for the Percent Effect in assay [1] and in assay [2] were -2.46% and -5%, respectively.

Take `CC(=O)Nc1ccc(-n2ccc3nc(N4CCCC4)ncc3c2=O)cc1`: the Percent Effect is 4.09% in assay [1] and -9.95% in assay [2].

For the compound `CN(C)CC(=O)N1CCOCC2(C1)CN(c1ccccc1)C(=O)CO2` (configuration not stated), the Percent Effect in assay [1] is 3.93%; in assay [2] it was -23.2%.

Consider `CCCc1nc(C)c(C(=O)NCCN2CCN(CC)CC2)s1`, for which the Percent Effect in assay [1] is -0.278%; in assay [2], -15.4%.

For `Cc1nc(C)n(CC2CN(CCOc3ccccc3F)CCO2)n1` (configuration not stated), the Percent Effect in assay [1] is -0.955%; in assay [2] it was 9.47%.

In the case of `Cc1occc1CNC(=O)N(CCCO)C1CCc2ccccc21` (configuration not stated), the results for the Percent Effect in assay [1] and in assay [2] were -3.25% and 8.04%, respectively.

Regarding `Cc1nnc2n1CCN(C(=O)COCCOc1ccccc1)C2`, the Percent Effect is -0.422% in assay [1] and -37.2% in assay [2].

As for `CC(=O)N1CCC2(CC1)COCCN2CCN(C)C`, the Percent Effect in assay [1] came out at 0.524%; in assay [2], 1.75%.

As for `CC1N(CC2CC2)C(=O)COC12CCN(Cc1nccs1)CC2` (configuration not stated), the Percent Effect was -0.821% in assay [1] and -13.9% in assay [2].

As for `Clc1ccccc1C1(c2ccnc(CC3CC3)n2)CCNCC1`, the values for the Percent Effect in assay [1] and in assay [2] were -0.0892% and -10.7%, respectively.

`COc1cccc(OCc2cc(C(=O)NC[C@H]3CCCN3)n[nH]2)c1`: the figures for the Percent Effect in assay [1] and in assay [2] were 1% and -1.49%, respectively.

With `CCOc1ccccc1C(CC(=O)Nc1ccc(C)cn1)NC(C)=O` (configuration not stated), the Percent Effect in assay [1] was -0.122%; in assay [2], 14.7%.

`CCCOc1cccc(CNC(=O)CN2CCN(C)CC2C)c1` (configuration not stated): the figures for the Percent Effect in assay [1] and in assay [2] were 2.62% and -7.72%, respectively.

Consider `Cc1ccc(C)c(NC(=O)c2n[nH]c(-n3cnnc3)n2)c1`, for which the Percent Effect in assay [1] was -4.33%; in assay [2] it was -11.6%.

As to `Cc1nonc1C(=O)N1CCCC(c2ncncc2-c2ccncc2)C1` (configuration not stated), the Percent Effect in assay [1] is 2.57%; in assay [2], 10.2%.

Turning to `Cc1ncnc2c1CCN(Cc1ccc3c(c1)OCO3)CC2`, the Percent Effect in assay [1] is -0.729%; in assay [2], -19.3%.

`Cc1cccc(NC2CCN(C(=O)Nc3cccc4[nH]ccc34)CC2)n1`: the figures for the Percent Effect in assay [1] and in assay [2] were -0.4% and -50%, respectively.

On to `CCc1nnc2n1CCN(C(=O)c1ccc3[nH]cnc3c1)C2`, for which the results for the Percent Effect in assay [1] and in assay [2] were -2.2% and -13.3%, respectively.
